An excerpt weighted towards active compounds, which were near 3% of everything screened.
PPC-1+TRAIL kill = compounds killing PPC-1 cancer cells with TRAIL present (potentiator screen, no TRAIL-free arm). PPC-1 cells + TRAIL, ATPLite viability luminescence. cell killing (% activity), % at 4 µM or 5 µM. hit rate 0.41% among 220,000;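 active = cell killing above 50% in the first pass at 4 µM, then a duplicate retest at 5 µM averaging 50% or more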;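 note: plate controls were cells with TRAIL plus DMSO for no effect and medium-only wells lacking cells for full effect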
SENP6 block = inhibitors of human SENP6 protease; hit rate 1.8% among 330,000; Recombinant SENP6 catalytic domain, aminoluciferin luminescence; inhibition, % at 10 µM;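 active = inhibition above about 50% at the single tested dose, limit read from the data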;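 note: plate controls were DMSO wells with enzyme for no effect and DMSO wells lacking enzyme for full effect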
SENP8 block-1 = inhibitors of human SENP8 protease | Q96LD8 | recombinant SENP8, Nedd8 substrate fluorescence | hit rate 0.64% among 360,000 | AID 602440 | inhibition, % at 20 µM; in the data active = inhibition mostly above about 40%, no sharp cut-off; inactive = mostly below about 27%
Target sequence (Q96LD8 whole entry, looked up): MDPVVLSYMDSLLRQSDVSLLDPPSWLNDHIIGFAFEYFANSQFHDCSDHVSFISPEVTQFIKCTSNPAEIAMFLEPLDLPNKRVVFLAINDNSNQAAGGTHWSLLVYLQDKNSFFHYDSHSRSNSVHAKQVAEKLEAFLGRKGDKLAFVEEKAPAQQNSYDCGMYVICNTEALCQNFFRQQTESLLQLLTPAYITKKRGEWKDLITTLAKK
SENP8 block-2 = SENP8 protease inhibition; Q96LD8; purified SENP8, Z-RLRGG-aminoluciferin cleavage, luminescence; inhibition, % at 10 µM; hit rate 1.2% among 330,000; AID 2540; in the data active = inhibition above about 50%
TRAIL sens C8 = sensitizes caspase-8 expressing cells to TRAIL; AID 624354; NB7+C8 cells + TRAIL, ATPlite viability luminescence; hit rate 1% among 360,000; inhibition (viability loss, TRAIL sensitization), % at 10 µM;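 active = compounds causing at least 50% loss of cell viability in the single-dose screen, relative to plate controls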
SENP7 inh = blocks the human protease SENP7. hit rate 1.5% among 330,000. inhibition, % at 5 µM. recombinant SENP7, Z-RLRGG-aminoluciferin luminescence, 40 min. Q9BQF6;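 active = inhibition above about 50% at the single test dose, limit read from the data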;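 note: plate controls were DMSO with enzyme for no effect and no enzyme buffer wells for full effect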
Target sequence (Q9BQF6 706-1050 limits assumed): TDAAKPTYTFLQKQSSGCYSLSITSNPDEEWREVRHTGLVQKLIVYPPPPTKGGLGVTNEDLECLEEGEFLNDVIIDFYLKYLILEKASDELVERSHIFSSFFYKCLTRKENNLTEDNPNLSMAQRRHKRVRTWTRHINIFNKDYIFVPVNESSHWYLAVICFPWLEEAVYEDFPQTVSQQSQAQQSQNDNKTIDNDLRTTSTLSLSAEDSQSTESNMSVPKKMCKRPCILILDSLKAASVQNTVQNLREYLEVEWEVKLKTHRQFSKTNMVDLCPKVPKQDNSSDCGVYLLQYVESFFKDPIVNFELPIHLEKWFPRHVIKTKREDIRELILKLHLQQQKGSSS
SENP8 conf = confirmation of human SENP8 protease inhibitors | AID 488912 | shares compounds with SENP7 inh | hit rate 40% among 6,200 | inhibition, % at 12.5 µM | Recombinant SENP8, Z-RLRGG-aminoluciferin luminescence, 60 min;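 active = mean inhibition across replicates above about 50%, limit read from the data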
SENP6 conf = human SENP6 inhibition, confirmed | AID 488915 | inhibition, % at 12.5 µM | recombinant SENP6, Z-RLRGG-aminoluciferin luminescence | hit rate 58% among 6,200 | shares compounds with SENP7 inh
SENP7 conf = human SENP7 inhibition, confirmed; shares compounds with SENP7 inh; recombinant SENP7, Z-RLRGG-aminoluciferin luminescence, 40 min; inhibition, % at 12.5 µM; hit rate 69% among 6,200
Casp3 select = inhibits human caspase-3 in SENP selectivity test | hit rate 60% among 6,200 | purified caspase-3, Z-DEVD-aminoluciferin luminescence, 60 min | shares compounds with SENP7 inh | inhibition, % at 12.5 µM;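 active = mean inhibition above about 50%, limit read from the data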;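 note: plate controls were enzyme with DMSO for no effect and wells without caspase-3 for full effect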
Luc interf = counter-screen for SENP inhibitors: luminescence interference. shares compounds with SENP7 inh. Pre-incubated SENP8/Z-RLRGG-aminoluciferin, luciferase luminescence interference. inhibition, % at 12.5 µM. hit rate 39% among 6,200. AID 488919;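 active = mean inhibition above about 50% when retested at one dose, limit read from the data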;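 note: plate controls were DMSO wells with completed reaction for no effect and substrate without enzyme for full effect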
An asterisk follows results filed as active; / = no result given.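 Rule for the calls, unless noted: active = mean inhibition above about 50% in the one-dose retest (limit read from the data); inactive = the rest.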

SMILES | PPC-1+TRAIL kill | SENP6 block | SENP8 block-1 | SENP8 block-2 | TRAIL sens C8 | SENP7 inh | SENP8 conf | SENP6 conf | SENP7 conf | Casp3 select | Luc interf
O=C(c1cc(Cl)cc(Cl)c1)N1CCC(=O)N([C@H](COCc2ccccc2)Cc2ccccc2)CC1 | / | / | 27 | / | 18 | / | / | / | / | / | /
CN(C)S(=O)(=O)c1cccc(NC(=O)COC(=O)c2cccnc2Cl)c1 | / | 7 | 4 | 14 | 10 | -1 | / | / | / | / | /
CCCN1C(=O)/C(=C/c2ccc(C)s2)SC1=Nc1ccc(OC)cc1 | -19 | -15 | 23 | -2 | -7 | -23 | / | / | / | / | /
O/N=C/c1ccccc1OCc1ccccc1Cl | 17 | -7 | 16 | -3 | 16 | 2 | / | / | / | / | /
CCOC(=O)Nc1ccc(NCc2ccc(F)cc2)nc1N | / | 68* | -384 | 58* | 3 | 47 | 8 | 36 | 16 | 4 | 2
COc1ccc(/C=C/C=C2\N=C(SC)SC2=O)cc1 | 24 | 86* | 25 | 84* | 9 | 91* | -3 | 8 | 2 | 3 | 17
O=C(NCCCN1CCOCC1)c1cccc(NS(=O)(=O)c2ccc(Br)cc2)c1 | / | -9 | 10 | -14 | 15 | -4 | / | / | / | / | /
COc1cc2nc(N(CCCN(C)C)C(=O)c3ccc(C(=O)c4ccccc4)cc3)sc2cc1OC | / | -3 | 18 | 8 | 7 | -1 | / | / | / | / | /
O=C1/C(=C\c2ccncc2)CCc2ccccc21 | / | 57* | 4 | 14 | 20 | 60* | 76* | 48 | 26 | 6 | 91*
CCN1CCN(c2ccc(NC(=O)c3cccc(N4CCCC4=O)c3)cc2)CC1 | / | -14 | 10 | 1 | -3 | 0 | / | / | / | / | /
O=C(OCc1ccc(Cl)c(Cl)c1)c1ccccn1 | -14 | 80* | 8 | 51* | -13 | 69* | 71* | 69* | 90* | 71* | 73*
Cc1cc(=O)n2[nH]c(=O)c(N=Nc3ccccc3)c2[nH]1 | 7 | 36 | 40 | 18 | -4 | 8 | / | / | / | / | /
N#CC(c1ccccc1)c1ccc([N+](=O)[O-])cc1 (stereo unspecified) | / | / | 1 | / | -2 | / | / | / | / | / | /
c1ccc(Oc2cc(-n3cccn3)ncn2)cc1 | 24 | 54* | 5 | 41 | 26 | 46 | 3 | 33 | 75* | 68* | 14
CCOC(=O)C1=CCC2C(=O)N(C)C(=O)C12 (stereo unspecified) | / | / | 15 | / | 0 | / | / | / | / | / | /
Cc1ccc(CC#N)c(-c2c(CC#N)ccc(C)c2C)c1C | / | / | 6 | / | -3 | / | / | / | / | / | /
O=C(Nc1ccc(Cl)cc1)Nc1ccccc1C(=O)O | / | 95* | -392 | 96* | 75* | 100* | 8 | 101* | 104* | 99* | 48
CCNC(=O)C1(C)CCN(C(=O)c2ccc(OC)c(OC)c2)C1 (stereo unspecified) | / | / | 13 | / | -7 | / | / | / | / | / | /
Oc1sc(C=Nc2ccc(F)cc2)c2ccccc12 | -6 | -38 | -67 | 39 | -13 | 47 | / | / | / | / | /
COc1ccc(C(=O)C2CCCN(C(=O)c3ccc4nccnc4c3)C2)c(C)c1 (stereo unspecified) | / | 57* | -2 | 7 | 1 | -7 | -21 | -17 | -8 | -8 | -5
Cc1ccc(C(=O)N/N=C\c2sccc2C)cn1 | 10 | -3 | 12 | -2 | 14 | 5 | / | / | / | / | /
CC1CCN(C(=O)CN2C(=O)C(=O)N(C(C)C)C2=O)c2ccccc2S1 (stereo unspecified) | / | 6 | 13 | 2 | -2 | 6 | / | / | / | / | /
O=[N+]([O-])c1c(Nc2ccccc2O)ccc2nonc12 | / | -7 | 19 | -1 | -3 | 0 | / | / | / | / | /
O=C1c2ccccc2NC(c2cnc3ccccc3n2)N1O (stereo unspecified) | 13 | 72* | -169 | 40 | 20 | -1 | 12 | 12 | 7 | 12 | -7
O=C(NC1CCC(Oc2ccc(C(=O)O)cc2)CC1)NC12CC3CC(CC(C3)C1)C2 (stereo unspecified) | / | 20 | 13 | 33 | 19 | 9 | / | / | / | / | /
SMILES | PPC-1+TRAIL kill | SENP6 block | SENP8 block-1 | SENP8 block-2 | TRAIL sens C8 | SENP7 inh | SENP8 conf | SENP6 conf | SENP7 conf | Casp3 select | Luc interf
COc1ccc(-c2c(-c3cc(OC)cc(OC)c3)n(C)c3ccc(Br)cc23)cc1 | / | -8 | -485 | 1 | 5 | -6 | / | / | / | / | /
O=Cc1c(-c2ccccc2)cc2oc3ccccc3cc1-2 | / | 67* | 16 | 78* | 51* | 65* | 19 | 13 | 8 | 19 | -1
COc1ccc(-c2csc(NC(=O)c3ccco3)n2)cc1 | 6 | 56* | -55 | 28 | -2 | 25 | 43 | 38 | 75* | 32 | 30
CCN(C(=O)COC(=O)c1ccc([N+](=O)[O-])o1)C1CCCCC1 | / | 16 | 23 | 9 | 19 | 10 | / | / | / | / | /
O=C(O)CSc1nc2ccccc2o1 | 14 | -10 | -1 | -4 | 0 | 2 | / | / | / | / | /
COC(=O)Nc1nnc(-c2ccccc2Cl)s1 | 27 | 76* | -139 | 50 | 36 | 72* | 57* | 56* | 83* | 50 | 23
Cc1ccc(Cn2ccsc2=NC(=O)COC(=O)c2ccc(NC(=O)CC#N)cc2)cc1 | / | -14 | -4 | -5 | 6 | 7 | / | / | / | / | /
CCN(CC(=O)NCC(=O)Nc1ccc(Br)cc1C)Cc1ccccc1 | / | -16 | 5 | -4 | -12 | -1 | / | / | / | / | /
COc1ccc(Nc2ccc3c(c2)=NC2(CCCCC2)[N+]=3[O-])cc1 | -2 | 82* | 81* | 36 | 37 | 38 | 38 | 64* | 31 | 7 | 2
COc1ccc2c(c1)C(=O)C1NC(=O)NC(=O)C1(Br)N2 (stereo unspecified) | / | / | 12 | / | 11 | / | / | / | / | / | /
Cc1ccc2c(c1)nnn2C1CCN(CC(=O)Nc2ccc(F)cc2)CC1 | 10 | -12 | 14 | -8 | 4 | -7 | / | / | / | / | /
Cc1nc(NC(=O)c2ccc(Br)o2)sc1C | 33 | 86* | -38 | 63* | 13 | 81* | 73* | 78* | 95* | 89* | 33
CN(C)c1cccc(C(=O)Nc2nc3ccccc3[nH]2)c1 | / | 33 | -193 | 37 | 83* | 65* | 41 | 44 | 81* | 73* | 43
Nc1ccccc1C(=O)/C=C/c1ccc2c(c1)OCO2 | 28 | 84* | -7 | 66* | 28 | 94* | 90* | 81* | 93* | 55* | 73*
CCc1ccc(C(=O)COC(=O)c2n[nH]c3ccccc23)cc1 | 4 | 35 | -8 | 77* | 3 | 74* | -16 | 78* | 93* | 61* | 14

From PubChem
